# Data published in PubChem BioAssay.
# Active and inactive are the calls of the source. Unless noted, how the calls were made is not given here.
# Experiments:
# [1] = compound effects on lung adenocarcinoma cell viability – A549, calcein-AM fluorescence, 48 h, basal, profiling panel (AID 1162); conditions: higher = more signal; further: test concentration not given here
# [2] = compound effects on differentiated 3T3-L1 adipocyte viability – cell-based, 3T3-L1 adipocytes, calcein-AM fluorescence, 48 h, basal, profiling panel (AID 1163); conditions: 3T3-L1 adipocytes viability, higher = more signal; further: test concentration not given here
# [3] = compound effects on hepatocellular carcinoma cell viability – HepG2, calcein-AM fluorescence, 48 h, basal, profiling panel (AID 1164); conditions: higher = more signal; further: test concentration not given here
# [4] = compound effects on multiple myeloma cell viability – MM1S, calcein-AM fluorescence, 48 h, basal, profiling panel (AID 1165); conditions: higher = more signal; further: test concentration not given here
# [5] = calcein-AM signal in unstimulated myeloma cells – cell-based, calcein-AM fluorescence, 48 h, PK04 Diversity Set, profiling panel (AID 1166); conditions: RPMI8226 myeloma viability, higher = more signal;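 further: cells grown under basal conditions without added stimulus; test concentration not given here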
# [6] = JC-1 mitochondrial signal, unstimulated HepG2 cells – cell-based, JC-1 fluorescence, 24 h, 100 nL compound, profiling panel (AID 1167); conditions: HepG2 mitochondrial potential, higher = more signal; further: test concentration not given here
# [7] = JC-1 mitochondrial signal, unstimulated adipocytes – cell-based, JC-1 fluorescence, 3T3-L1 adipocytes, 24 h, 100 nL compound, profiling panel (AID 1168); conditions: JC-1 mitochondrial fluorescence, higher = more signal, called active from +8 up or from −8 down; further: test concentration not given here
# [8] = JC-1 mitochondrial signal, unstimulated myeloma cells – cell-based, JC-1 fluorescence, RPMI8226, 24 h, 100 nL compound, profiling panel (AID 1169); conditions: JC-1 mitochondrial potential fluorescence, higher = more signal; further: test concentration not given here
# [9] = JC-1 mitochondrial signal, unstimulated MM1S myeloma – cell-based, JC-1 fluorescence, 24 h, 100 nL compound, profiling panel (AID 1170); conditions: MM1S mitochondrial potential, higher = more signal; further: test concentration not given here
# [10] = resazurin metabolic signal in A549 cells – cell-based, resazurin fluorescence, 24 h, PK04 Diversity Set, profiling panel (AID 1171); conditions: A549 viability, higher = more signal, called active from +8 up or from −8 down; further: test concentration not given here
# [11] = resazurin metabolic signal in HepG2 cells – cell-based, resazurin fluorescence, 24 h, PK04 Diversity Set, profiling panel (AID 1172); conditions: HepG2 viability, higher = more signal; further: test concentration not given here
# [12] = budding yeast growth changes without added modifier – OD600, strain BY4716, 24 h, basal condition, primary screen (AID 1173); conditions: S. cerevisiae BY4716 growth, OD600, 24 h; higher = more signal, called active from +8 up or from −8 down
# [13] = viability profiling in MM1S myeloma cells – cell-based, resazurin fluorescence, basal, 24 h, PK04 Diversity Set, profiling panel (AID 1174); conditions: higher = more signal, called active from +8 up or from −8 down; further: test concentration not given here
# [14] = target: Dihydroorotate dehydrogenase (quinone), mitochondrial (Plasmodium falciparum (isolate 3D7)) (UniProt Q08210); experiment: inhibition of P. falciparum DHODH – biochemical, C-terminal His tag, absorbance 600 nm, primary screen (AID 1175); conditions: PfDHODH enzyme, DCIP absorbance 600 nm; higher = more signal, called active from +8 up or from −8 down;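 further: recombinant parasite enzyme with a five histidine tag at its C terminus; test concentration not given here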
# Sequence of Dihydroorotate dehydrogenase (quinone), mitochondrial (Plasmodium falciparum (isolate 3D7)) (Q08210 whole entry, looked up): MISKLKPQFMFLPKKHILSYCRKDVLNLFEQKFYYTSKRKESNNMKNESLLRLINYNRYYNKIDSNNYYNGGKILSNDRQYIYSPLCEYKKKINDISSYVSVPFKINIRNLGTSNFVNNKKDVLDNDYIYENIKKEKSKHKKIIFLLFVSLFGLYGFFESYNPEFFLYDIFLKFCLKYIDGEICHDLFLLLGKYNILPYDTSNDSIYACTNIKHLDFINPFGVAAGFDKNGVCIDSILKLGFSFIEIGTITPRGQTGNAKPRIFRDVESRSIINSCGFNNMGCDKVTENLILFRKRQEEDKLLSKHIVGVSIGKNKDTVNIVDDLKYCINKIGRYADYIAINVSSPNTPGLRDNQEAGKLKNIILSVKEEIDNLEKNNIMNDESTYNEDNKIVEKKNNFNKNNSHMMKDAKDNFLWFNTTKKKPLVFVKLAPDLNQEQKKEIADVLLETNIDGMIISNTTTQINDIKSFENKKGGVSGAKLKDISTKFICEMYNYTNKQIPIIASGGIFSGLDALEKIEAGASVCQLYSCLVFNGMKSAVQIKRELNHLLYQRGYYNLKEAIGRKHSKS
# [15] = inhibition of PAO1 biofilm formation – strain PAO1, LB-PBS medium, absorbance 600 nm, primary screen (AID 1176); further: test concentration not given here; conditions: P. aeruginosa PAO1 growth/biofilm, A600, 12 h; higher = more signal
# [16] = growth modulation of vineyard yeast isolate – strain RM11-1a, OD600, basal, 24 h, primary screen (AID 1177);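 further: cultures grown under basal conditions with no added stressor; test concentration not given here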; conditions: S. cerevisiae RM11-1a growth, OD600, 24 h; higher = more signal, called active from +8 up or from −8 down
# [17] = growth of efflux-deficient E. coli DRC39 – strain DRC39, OD650, 24 h, E. coli filamentation inducers, primary screen (AID 1178);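 further: growth measured as culture turbidity by optical density at 650 nm; test concentration not given here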; conditions: E. coli DRC39 acrAB, higher = more signal, called active from +8 up or from −8 down
# [18] = growth of efflux-deficient E. coli DRC39 – strain DRC39, OD650, 48 h, E. coli filamentation inducers, primary screen (AID 1179);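 further: screen aims at cell division blockers that make cells filament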; conditions: E. coli DRC39 delta-acrAB growth, higher = more signal, called active from +8 up or from −8 down
# [19] = viability profiling in RPMI8226 myeloma cells – cell-based, resazurin fluorescence, basal, 24 h, PK04 Diversity Set, profiling panel (AID 1180); conditions: higher = more signal;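 further: RPMI8826 multiple myeloma cell line at 5000 cells per well; test concentration not given here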
# [20] = target: E3 ubiquitin-protein ligase XIAP (Homo sapiens) (UniProt P98170); experiment: small molecules binding XIAP protein – biophysical, small-molecule microarray, fluorescence 635 nm, primary screen (AID 1181); conditions: higher = more signal;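 further: score merges 667 nm emission and signal to noise over triplicate slides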
# Sequence of E3 ubiquitin-protein ligase XIAP (Homo sapiens) (P98170 whole entry, looked up): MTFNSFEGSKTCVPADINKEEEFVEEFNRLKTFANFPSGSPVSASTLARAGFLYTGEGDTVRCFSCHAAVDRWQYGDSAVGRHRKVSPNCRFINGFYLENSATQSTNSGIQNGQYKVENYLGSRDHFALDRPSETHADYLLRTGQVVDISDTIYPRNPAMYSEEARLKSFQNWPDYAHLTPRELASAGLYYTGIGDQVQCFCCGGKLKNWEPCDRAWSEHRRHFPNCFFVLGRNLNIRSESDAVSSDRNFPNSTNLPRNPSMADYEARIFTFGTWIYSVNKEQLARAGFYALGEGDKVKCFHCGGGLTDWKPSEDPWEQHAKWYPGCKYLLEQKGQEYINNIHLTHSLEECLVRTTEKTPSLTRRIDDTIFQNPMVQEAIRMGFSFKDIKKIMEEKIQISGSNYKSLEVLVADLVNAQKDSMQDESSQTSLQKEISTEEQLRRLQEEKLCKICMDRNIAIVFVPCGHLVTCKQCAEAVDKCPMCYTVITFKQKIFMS
Structure (SMILES),z-score [1],z-score [2],z-score [3],z-score [4],z-score [5],z-score [6],z-score [7],z-score [8],z-score [9],z-score [10],z-score [11],z-score [12],z-score [13],composite z-score [14],z-score [15],z-score [16],z-score [17],z-score [18],z-score [19],composite z-score [20]
OC[C@H]1O[C@H](C#Cc2ccccc2)C=C[C@@H]1O,-0.259,0.0466,0.457,-3.41,-1.26,0.552,-0.397 (inactive),0.607,-0.673,-0.852 (inactive),-0.0313,-2.6 (inactive),-0.323 (inactive),-0.249 (inactive),0.298 (inactive),-0.353 (inactive),0.953 (inactive),0.626 (inactive),0.226,-0.184
O=C1[C@H]2[C@H]3[C@H](O)[C@H](O)CC(=NO[C@@H]4O[C@H](CO)[C@@H](O)[C@H](O)[C@H]4O)[C@@H]3CC[C@H]2C(=O)N1C1CCCCC1,0.646,-0.235,0.521,0.547,0.776,1.09,-0.229 (inactive),0.169,-1.25,-0.934 (inactive),-0.841,0.431 (inactive),-2.35 (inactive),-0.201 (inactive),0.553 (inactive),0.237 (inactive),-0.0163 (inactive),0.27 (inactive),-0.917,-0.132
O=C1C2=CC[C@H]3C(=O)N(C[C@@H]4CCCO4)C(=O)[C@H]3[C@H]2[C@H](O)[C@@H]2O[C@H]12,0.144,-0.579,-0.228,-3.11,-3.32,-0.549,0.465 (inactive),-0.836,-3.04,-0.824 (inactive),-0.154,-0.87 (inactive),-4.71 (inactive),-0.619 (inactive),-0.343 (inactive),-0.511 (inactive),0.0929 (inactive),0.424 (inactive),-1.7,0.204
O=C1CCCC=C1C(O)c1ccc([N+](=O)[O-])cc1 (stereo not given),-0.419,-0.388,-0.0678,-0.629,0.372,-0.614,-0.0489 (inactive),0.566,0.502,-0.258 (inactive),-0.426,-0.851 (inactive),-0.57 (inactive),-0.42 (inactive),-0.47 (inactive),-0.66 (inactive),0.47 (inactive),0.4 (inactive),-0.865,-0.0019
CCOC(=O)[C@H](CC(C)C)NC(=O)CCC1CC(OC(=O)NCc2ccc3c(c2)OCO3)CC2(CCCC(COC(=O)NCCOC)O2)O1 (stereo not given in full),0.0414,-0.453,-0.0998,-0.418,0.457,0.11,0.65 (inactive),0.413,-0.359,0.689 (inactive),1.22,-0.383 (inactive),0.982 (inactive),-0.617 (inactive),-0.516 (inactive),0.418 (inactive),0.214 (inactive),-1.31 (inactive),0.912,-0.0784
